# RGS4 inh: inhibitors of human regulator of G protein signaling 4. P49798. Transcreener GDP fluorescence polarization, RGS4-accelerated GTP hydrolysis. Potency, µM (titrated, usually from 114 µM), inactives show top-dose activity change, negative = inhibition, actives largely listed as inhibitors. hit rate 0.039% among 390,000. AID 504845; further: potency means the concentration at half of the fitted maximal effect; on the % scale 0 is the no-effect control and ±100 the full control effect; nearly all actives have a fitted effect of over 75% in size
#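 MLSMR compounds (23 nl, pin-transferred) preincubated 10 min at room temperature with a 500nM (2x) first reagent, then RGS4 at 900nM (2x) plus Transcreener GDP mix added; fluorescence polarization (620/688 nm) read before and after 90 min at 30 °C.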
# BRCA1 expr act: BRCA1 expression activation; Potency, µM (series often up to 46.1 µM), for the others: at the highest dose activation, most hits filed as activators; AID 624202; MCF7-BRCA1-FFLuc reporter, luminescence, 48 h; response scale: scaled: vehicle 0%, 10 µM genistein 100%; hit rate 1.1% among 380,000; further: potency means the concentration at half of the fitted maximal effect; nearly all actives have a fitted effect of over 80% in size
#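 Cells: MCF7-BRCA1-FFLuc, 2000/well. Exposure: 48 h, 37 °C, 5% CO2. Read: luminescence, 15 min post-substrate. Controls: genistein 10 microM (maximal activation), DMSO (neutral).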
# B2AR arrestin: beta2AR (human) beta-arrestin recruitment activity; Potency, µM (top dose mostly 46.1 µM), inactives show at the highest dose activation, most hits filed as activators; beta-arrestin recruitment to beta2AR, cell-based reporter; P07550; hit rate 0.02% among 330,000;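 further: potency means the concentration at half of the fitted maximal effect; 0% = DMSO controls and full agonism = EC100 isoproterenol or metaproterenol; nearly all actives have a fitted effect of over 65% in size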
# D3 antag: blocks the human D3 dopamine receptor. hit rate 2.5% among 360,000. max response, negative = inhibition, %. AID 652054. P35462. D3R cells, DiscoveRx beta-arrestin luminescence, antagonist mode; stronger effect = lower value; in the data active means max response below about -50%; inconclusive means no clear call, values can overlap the other calls; further: on the % scale 0 is the no-effect control and ±100 the full control effect
#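 Cells expressing the human receptor were seeded at 1500 cells/well, incubated overnight at 37 degrees C in 5% CO2, then exposed to library compounds with dopamine controls for 90 minutes at 37 degrees C before luminescent detection.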
# DRD3 agonist: agonists of human D3 dopamine receptor. P35462. D3R DiscoveRx beta-arrestin cells, luminescence, 90 min. max activation, %. hit rate 0.58% among 410,000; in the data active means max activation above about 30%; further: 0% is about no effect
#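 Agonist mode: compounds and dopamine controls were applied to plated cells for 90 min at 37 degrees C after an overnight attachment at 1500 cells/well. Luminescent read-out followed 30 - 60 minutes at room temperature with DiscoveRx detection reagent.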
# PTHR1 ag: agonists of human PTHR1 parathyroid hormone receptor; Q03431; HEK293 GP2 PTHR1 cells, GloSensor cAMP luminescence, 1 h; Potency, µM (top dose mostly 115 µM), for inactives: at the highest dose activation, usual class: activators; hit rate 0.075% among 410,000; AID 743266; further: potency means the concentration at half of the fitted maximal effect; nearly all actives have a fitted effect of over 55% in size
# Target sequence (Q03431 whole entry, looked up): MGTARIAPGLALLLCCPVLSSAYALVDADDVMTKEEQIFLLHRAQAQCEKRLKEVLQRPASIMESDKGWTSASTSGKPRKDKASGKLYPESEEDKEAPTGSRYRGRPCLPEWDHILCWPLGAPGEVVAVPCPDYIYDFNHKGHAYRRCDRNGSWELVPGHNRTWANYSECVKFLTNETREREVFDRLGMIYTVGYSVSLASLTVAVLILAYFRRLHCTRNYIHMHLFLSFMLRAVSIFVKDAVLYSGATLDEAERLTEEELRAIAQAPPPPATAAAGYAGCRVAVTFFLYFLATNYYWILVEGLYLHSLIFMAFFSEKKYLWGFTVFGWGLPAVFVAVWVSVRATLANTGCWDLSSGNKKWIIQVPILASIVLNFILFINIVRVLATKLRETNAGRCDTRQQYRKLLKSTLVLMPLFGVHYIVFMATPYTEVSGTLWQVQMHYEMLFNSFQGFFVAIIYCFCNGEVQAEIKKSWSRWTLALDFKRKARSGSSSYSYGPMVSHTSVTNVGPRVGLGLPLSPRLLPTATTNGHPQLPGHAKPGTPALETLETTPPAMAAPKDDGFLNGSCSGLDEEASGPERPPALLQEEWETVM
#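 HEK-293-derived GP2 cells expressing PTHR1 and a GloSensor cAMP reporter, 3,000/well, plated overnight, given luciferin plus IBMX (each 0.5 mM as added) for 1 h at 37 °C, then compound for 1 h at 37 °C. Luminescence was read after 15 min at room temperature.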
# Starred values were filed as active, the others as inactive; i = inactive; ? = inconclusive; / = no result given; ! = not confirmed by another sample; [ ] = another dose, or the depositor's remark. Rows were chosen to be rich in hits. Some 3.7% of all compounds tested hit in one or more screens of this group. Unless noted, the call rests on the fitted dose curve; in most records, active means well fitted curve in the direction sought with a large enough effect; inconclusive means small, poorly fitted or top-dose-only effect, or another doubt; inactive means no such curve, though single readings can be large; an effect the other way counts as inactive or inconclusive.
SMILES,RGS4 inh,BRCA1 expr act,B2AR arrestin,D3 antag,DRD3 agonist,PTHR1 ag
CC1=CC(=C2C(=O)NC(=O)NC2=O)C=C(C(F)(F)F)N1C(C)C,-17%,8%,0%,17,0,28µM*
COC(=O)C[C@]1(C(=O)OC)CN(C#N)N(c2ccc(Cl)cc2)C12c1ccccc1-c1ccccc12,-41%,-97%,0%,-74*,-8,-38%
CN1C2CCC1/C(=C/c1ccccn1)C(=O)/C2=C\c1ccccn1,-52%,-87%,0%,-70*,-20,-8%
CN[C@H]1C[C@@H](N)[C@H](O)[C@@H](O[C@@H]2O[C@H](CO)[C@H](O)[C@@H]3OC4(O[C@H]23)O[C@H](C(N)CO)[C@H](O)[C@H](O)[C@H]4O)[C@@H]1O (some centres not stated),/,/,/,/,-3,/
O=C(Cn1cc(C(=O)c2ccccc2F)c2ccccc21)NCc1ccco1,-16%,-48%,-1%,8,11,-4%[57.5 µM]
CC(c1ccccc1)n1cncc1C(=O)N1CCCC1=O (configuration not stated),-1%,7%,0%,28,30*,-21%[57.5 µM]
COc1ccccc1CNCCc1ccc(F)cc1,23%,1%,0%,-55*,-17,7%
N#Cc1c(/N=C/C2C(=O)NC(=S)NC2=O)sc2c1CCCC2,?,4%,0%,3,32*,i
O=c1[nH]c(=O)n(C2CCCCCC2)c(O)c1C=NCCCN1CCOCC1,36%,-19%,0%,-61*,-6,-2%
O=C(Cc1c(-c2ccccc2)nc2ccc(Br)cn12)N1CCCC1,/,6%,/,-9,4,i
CCOc1cccc(CC(=O)NCc2ccc3c(c2)CCN3C(=O)c2cccc(C)c2)c1OCC,13%,-54%,/,/,3,-31%
Brc1c(NC2=NCCN2)ccc2nccnc12,19µM*,5%,0%,/,9,/
NCCc1ccc(O)cc1,?,4%,-2%,3,32*,-22%
CCCCOc1ccc(CNC(=O)c2cc3n(n2)CCCN(Cc2ccc(C)cc2)C3=O)cc1,-9%,/,/,/,7,-32%
CSc1ccc(CN2CCN(c3ccccc3C)CC2)cc1,5%,-31%,0%,-73*,-10,-74%
CCC1CN2CCC1CC2C(O)c1ccnc2ccccc12 (configuration not stated),i,/,/,/,/,/
CC(C)(O)[C@@H]1[C@H]2OC(=O)[C@@H]1[C@]1(O)C[C@H]3O[C@]34C(=O)O[C@H]2[C@]14C,/,/,/,/,-2,/
CCCN(CC#CCOc1ccc(OC)cc1)CCC,-10%,-24%,0%,-52*,-9,i
CC(CN1CCOCC1)C(C#N)(c1ccccc1)c1ccccc1 (configuration not stated),-12%,-30%,/,7,-15,i
CCc1ccc(-c2nc(CSCC(=O)N3CCN(c4ccc(F)cc4)CC3)c(C)o2)cc1,7%,/,/,/,11,-71%
CCN(CC)CCOC(=O)C(C)(c1ccccc1)c1ccccc1,/,/,/,/,-17,/
COc1ccccc1N1CCN(Cc2ccc(SC)cc2)CC1,-21%,-16%,-1%,-107*,-20,-52%
COc1ccc(CN2CCCC(C(=O)c3ccccc3SC)C2)cc1O (configuration not stated),15%,-13%,0%,-61*,-7,-18%
Cc1oc(-c2ccc(Cl)cc2)nc1CN1CCC(C(=O)NCCCN2CCN(c3cccc(Cl)c3)CC2)CC1,-16%,/,/,/,-26,-67%
CC(=O)OC1N=C(c2ccccc2)c2ccccc2NC1=O (configuration not stated),-5%,8%,0%,-50*,8,i
SMILES,RGS4 inh,BRCA1 expr act,B2AR arrestin,D3 antag,DRD3 agonist,PTHR1 ag
CC(C)(C)C(=O)c1cn(CC(=O)NCc2ccco2)c2ccccc12,-14%,5.6µM*,-1%,11,-17,-58%
CC(=O)O/C(=C1\CC2C3CC=C4CC(OC(C)=O)CCC4(C)C3CCC2(C)C1=O)C(F)(F)F (configuration not stated),-26%,-58%,/,-70*,-8,i
COC(=O)c1ccc(CN2CCN(Cc3ccccc3)CC2)cc1,14%,-1%,0%,-81*,-74,i
COc1ccc(C(=O)C(Cc2ccccc2)N(C)C)cc1 (configuration not stated),27%,-11%,0%,9,-13,i
COc1ccc(C[C@@H]2c3cc(O)c(OC)cc3CCN2C)cc1O,-3%,16%,-1%,-117*,-31,2%
CCN1CCN(Cc2ccc(C)cc2C)CC1,8%,2%,0%,-72*,-2,i
C[C@@H]1CN([C@@H](C)CO)C(=O)c2c(c3ccccc3n2C)-c2ccccc2CO[C@H]1CN(C)S(=O)(=O)c1ccc(C#N)cc1,/,-54%,/,16,-5,-24%
CC1=CC(=O)OC2CC3OC4C[C@@H](C)C5OC6CC7O[C@]8(C)C/C=C\C9OC%10CC%11OC(CC(C)CO)CC(O)[C@]%11(C)OC%10CC9OC8C[C@]7(C)O[C@]6(C)CCC5OC4C[C@]3(C)OC12 (some centres not stated),19%,4%,0%,60,46*,-15%
Cc1cccc(Oc2nc3c(C)cccn3c(=O)c2/C=C(\C#N)c2nc3ccccc3s2)c1,?,/,/,/,-7,i
COc1ccc(CCC(C)NCCc2ccccc2)cc1 (configuration not stated),4%,-6%,0%,-26,-21,-5%[57.5 µM]
Cc1ccccc1-n1c(CF)nc2ccc(N)cc2c1=O,/,/,/,/,11,/
C=CC(=O)NCNC(=O)C=C,-18%,3%,0%,-76*,-88,i
Fc1ccc(C(OCCN2CCN(CCCc3ccccc3)CC2)c2ccc(F)cc2)cc1,38µM*!,-63%,/,/,-17,-92%
Cc1ccc(CN2C(=O)NC(=O)C3(Cc4c(nc5ccccn5c4=O)N4CCCCCC43)C2=O)cc1 (configuration not stated),0%,-31%,0%,13,54*,-35%[57.5 µM]
CCOC(=O)[C@]12Cc3cc(OC)ccc3[C@H]1N(C)C(=O)c1ccccc12,/,-4%,/,-18,-3,-15%
COC(=O)c1ccc(N2C(=O)CC(N3CCC(n4c(=O)[nH]c5ccccc54)CC3)C2=O)cc1 (configuration not stated),-11%,9%,0%,-21,-1,-96%
